The supplement of paper PMC6555819

Assays:
Assay in all cases: PBM binding z-score (relative to random genomic background probes); higher = stronger binding; sequences stand for … in GC…GCGATTGACAGCGTAGAATGAAGG
[1] = system: FXR:RXRa (NR concentration 270 nM, RXRa partner concentration 90 nM)
Procedure, shortened: (§1)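 Binding z-scores were set against random background probes. The data came from custom Agilent 4×180K protein-binding microarrays carrying double-stranded probes with 34-nt variable regions, incubated 1 h with ligand-free nuclear receptor dimers. Partner-specific antibodies detected binding, and scanned fluorescence was regression-normalized.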

[2] = system: LXRa:RXRa (NR concentration 270 nM, RXRa partner concentration 90 nM)
Procedure, shortened: as §1

[3] = system: LXRa homodimer (NR concentration 270 nM)
Procedure, shortened: as §1

[4] = system: LXRb:RXRa (NR concentration 270 nM, RXRa partner concentration 90 nM)
Procedure, shortened: as §1

[5] = system: LXRb homodimer (NR concentration 270 nM)
Procedure, shortened: as §1

[6] = system: PPARa:RXRa (NR concentration 270 nM, RXRa partner concentration 90 nM)
Procedure, shortened: as §1

[7] = system: PPARg:RXRa (NR concentration 180 nM, RXRa partner concentration 90 nM)
Procedure, shortened: as §1

[8] = system: PPARg:RXRa 270nM:90nM, anti-RXR (NR concentration 270 nM, RXRa partner concentration 90 nM)
Procedure, shortened: as §1

[9] = system: PPARg:RXRa 30nM:10nM, anti-RXR (NR concentration 30 nM, RXRa partner concentration 10 nM)
Procedure, shortened: as §1

[10] = system: PPARg:RXRa 90nM:30nM, anti-RXR (NR concentration 90 nM, RXRa partner concentration 30 nM)
Procedure, shortened: as §1

[11] = system: PPARg:RXRa DBDmut IVT, anti-RXR (DBD mutation: RXRa K156A/R161A, NR concentration 270 nM, RXRa partner concentration 90 nM)
Procedure, shortened: as §1

[12] = system: PPARg:RXRa IVT, anti-PPARg (NR concentration 270 nM, RXRa partner concentration 90 nM)
Procedure, shortened: as §1

[13] = system: PPARg DBDmut:RXRa IVT, anti-PPARg (DBD mutation: PPARg1 K132A/R137A, NR concentration 270 nM, RXRa partner concentration 90 nM)
Procedure, shortened: as §1

[14] = system: PPARg DBDmut IVT, anti-PPARg (DBD mutation: PPARg1 K132A/R137A, NR concentration 270 nM)
Procedure, shortened: as §1

[15] = system: PPARg homodimer (NR concentration 180 nM)
Procedure, shortened: as §1

[16] = system: PXR:RXRa (NR concentration 270 nM, RXRa partner concentration 90 nM)
Procedure, shortened: as §1

[17] = system: PXR homodimer (NR concentration 270 nM)
Procedure, shortened: as §1

[18] = system: RARa:RXR (NR concentration 270 nM, RXRa partner concentration 90 nM)
Procedure, shortened: as §1

[19] = system: RARa homodimer (NR concentration 270 nM)
Procedure, shortened: as §1

[20] = system: RARb:RXRa (NR concentration 270 nM, RXRa partner concentration 90 nM)
Procedure, shortened: as §1

Sequence	PBM binding z-score [1]	PBM binding z-score [2]	PBM binding z-score [3]	PBM binding z-score [4]	PBM binding z-score [5]	PBM binding z-score [6]	PBM binding z-score [7]	PBM binding z-score [8]	PBM binding z-score [9]	PBM binding z-score [10]	PBM binding z-score [11]	PBM binding z-score [12]	PBM binding z-score [13]	PBM binding z-score [14]	PBM binding z-score [15]	PBM binding z-score [16]	PBM binding z-score [17]	PBM binding z-score [18]	PBM binding z-score [19]	PBM binding z-score [20]
TCTTGTAGATCCAGCAGGTTAAGAAAGCCTGAGT	0.108	0.186	-0.293	0.284	-0.208	0.342	-0.483	1.03	2.62	1.84	1.04	-0.258	-0.0441	-0.28	-0.955	0.35	0.226	0.259	-0.051	0.133
TTCCCAAGGTGAAAGGTCGTTGATGCACGCCTTG	3.69	3.79	0.848	2.97	-0.253	5.44	7.9	7.35	6.2	7.54	1.67	4.56	0.3	-0.0355	1.79	4.12	0.342	5.56	-0.11	3.13
TCTTGTAGATCAAAGGTTGAGAAAGCCGAAGCCT	0.89	0.864	-0.12	0.541	-0.308	3.14	5.99	6.2	5.78	6.91	2.32	2.51	0.407	-0.0322	-0.0761	0.618	-0.464	1.05	-0.393	0.592
TAGCCTAGGTCAGATCGGGCCATTATACGCTATA	2.53	1.3	-0.125	1.07	-0.132	1.55	0.711	0.523	-0.272	0.0184	0.579	1.34	-0.598	-0.774	0.357	2.69	-0.448	1.33	-0.736	2.84
ATCTCTAGGTAATACTCAGTTCAGTGAAGAACGC	0.748	1.03	1.19	0.468	1.55	0.541	0.424	0.567	0.572	0.52	2.77	1.87	1.44	1.47	1.53	1.58	2.24	0.858	2.17	0.79
TCGAGTAGGATACCAATGGGGCATTCAGCTTTCT	-0.594	-0.525	-0.966	-0.394	-0.758	-0.335	-0.0828	-0.0523	0.785	0.306	1	-0.141	-0.244	-1.29	-1.04	-0.677	-0.988	-1.18	-1.27	-0.402
ACTAGCTGGTCAGCTGAGGTCACACACAATTCGG	3.62	3.57	2.15	3.21	-0.0797	3.58	1.76	2.01	0.341	0.958	0.832	1.83	0.106	-0.428	2.22	5.58	1.11	4.93	0.527	3.69
CCGACTGGGGCAAGTTTACCATAACGCACAGCCA	-0.129	0.0135	0.16	0.0377	-0.603	0.536	0.987	0.774	-0.288	0.451	3.19	2.78	-0.473	-0.469	0.332	-0.0221	0.029	0.0414	0.4	1.02
ATCTCTAGATAAAGATAGTTCAGTGAATGCAAAT	-0.281	0.122	0.343	0.191	0.206	-0.0361	0.872	0.0626	0.338	0.179	-0.378	-0.22	0.441	0.839	0.626	0.206	0.643	0.29	0.981	0.124
TCTATTAGTTGATTAAGGCAACCGAAACAGCGGA	0.785	0.541	0.0619	0.645	0.994	0.614	0.172	2.06	3.75	2.99	2.31	0.341	1.4	0.689	0.977	0.454	0.378	0.873	1.34	0.0773
GCGACTGGGGCATCAGCAGGTTACCATCACTTAA	-0.298	-0.121	-0.321	0.504	-0.992	0.811	0.679	0.547	-0.615	-0.341	4.02	3.08	-0.268	-0.441	0.406	-0.239	-0.641	0.272	-0.548	0.891
ACTAGTTGGTCAGTTGAGGTCACACACAATTCGG	3.26	3.93	3.56	3.58	0.939	4.12	2.13	2.59	0.914	1.69	1.58	2.98	1.37	0.982	3.72	5.67	2.39	4.98	1.56	3.54
TCATATAGTTAAAGGTGAAAGTCGAACGATATGA	0.692	1.27	-0.183	1.25	0.00404	2.69	2.49	3.41	3.96	3.79	1.5	1.85	0.7	1.07	1.1	0.912	-0.26	1.47	0.716	2.05
CCTGCTAGGTCACTGGTCAGCTAAAGCAGCTCGC	3.06	2.12	-0.0651	1.42	0.0623	3.29	3.55	4.04	1.31	3.18	4.87	4.51	0.683	-0.736	1.51	1.27	-0.378	2.08	-0.0661	3.92
TCTAGCAGGCCAGAGGGTCACACAAGAGGTACGG	1.67	1.66	-0.408	1.83	-1.34	3.11	2.49	3.28	2.36	3.09	1.19	1.38	-0.514	-0.172	1.57	2.37	-0.42	3.44	0.0542	2.62
TCTTGTAGACCAGCAGGTTAAGAAAGCTGGCCAA	0.124	0.0452	-0.542	0.0973	-0.717	0.558	-0.5	1.27	2.61	1.96	1.63	0.1	-1.37	-0.977	-0.0673	0.0995	-0.534	0.371	-0.568	0.179
CAAATTAGGTCAAGAGGTCAAAGTCCGCTTCCCG	7.34	6.64	6.19	6.05	2.41	6.6	9.93	8.63	8.32	9.12	8.5	8.22	3.42	1.71	8.6	6.49	3.51	8.33	5.28	5.74
TTACCAAGGTGAGCTGAGGCCGTTGATCCAACTC	0.053	-0.536	-0.916	-0.569	-1.39	0.236	-0.296	-0.253	-0.438	-0.329	0.88	1.24	-0.955	-0.387	-0.831	2.17	-0.968	1.15	-1.4	1.09
TCATATAGGTAAACATGTGAAAGTCCGTAAGTTA	0.869	0.742	0.308	0.769	0.208	1.58	1.86	2.39	3.92	3.22	4.4	3.17	1.32	1.79	0.718	0.808	0.34	0.815	1.18	0.412
TAGCCTAGGTTATTCAGGGGCCAGTATAGAAAGC	0.502	1.27	-0.0903	1.24	0.216	0.523	0.241	-0.0507	-0.33	0.0793	0.707	0.703	0.674	-0.312	-0.0619	0.0716	-0.463	0.719	-0.306	1.13
TCTAGCAGGCCAGAGGGTCACTAAAGAGGTACGG	0.744	0.827	-0.521	0.924	-1.08	2.12	1.48	2.66	1.97	2.41	0.806	0.475	-0.497	-1.37	0.659	1.14	-0.609	1.8	-0.574	2.05
TCTAATAGTTGAAGGGCAACCGACGAGTCCGTTT	0.931	0.943	0.0231	0.595	-0.0774	1.14	0.216	2.02	3.45	2.9	2.21	0.129	1.32	0.0205	0.705	0.839	0.503	0.712	-0.387	1.53
TCTAGTTGGTCACGGAGGTCAAACACGACGGGTA	4.19	4.67	4.58	4.25	1.38	4.39	3.25	4.13	3.76	4.08	2.37	3.95	0.658	0.77	3.43	5.11	2.87	5.16	1.13	3.9
ATATGTAGGTTAAGTGTCATTCAGGTTGGTTCGC	1.68	2.16	1.09	1.93	0.826	4.74	7.81	7.39	6.14	7.88	7.37	7.34	2.11	2.12	1.85	1.87	0.52	2.1	1.63	1.99
ATCGAAAGGTCGAGGTGAGTGTAGAGAAAGGGAA	4.53	3.52	0.118	2.74	0.572	4.69	3.13	3.76	1.42	2.6	0.382	2.47	0.918	-0.292	2.56	3.28	0.73	3.41	1.1	3.97
GCTTGTAGATCAAGGTTTAGAAAGACTAAGCTAA	-0.378	-0.689	-0.302	-0.532	-0.671	0.113	1.13	2.05	0.713	2.05	1.06	0.361	-0.41	0.0012	-0.0341	-0.479	-0.437	-0.166	0.111	-0.486
CCTTACGGGTCACTCCAGGTTTTAGCATCGGAGT	4.87	5.1	0.102	2.85	-0.172	4.69	3.06	3.81	0.53	2.55	2.81	3.28	2.95	0.802	3.03	3.61	0.181	4.14	0.643	3.68
ATAAGTAGGTTATCGGGTCATTCAGTTTGCGCAT	3.42	3.08	1.77	3.11	1.39	5.07	7.54	6.6	3.83	6.09	7.58	7.8	5.22	5.33	3.5	3.91	7.66	3.84	2.2	2.61
